Bioassay records: PubChem, National Center for Advancing Translational Sciences (NCATS)
L3MBTL1 inh – L3MBTL1 (human) inhibition | Q9Y468 | AlphaScreen L3MBTL1–H3K9me1 peptide binding | Potency, µM (top dose mostly 57.1 µM), for inactives: top-dose activity, negative = inhibition, actives largely listed as inhibitors | 230,000 tested, 0.66% active | AID 485360; note: potency is the fitted concentration of half-maximal effect; % is set by controls: 0 for no effect and ±100 for the full control effect; nearly all actives have a fitted effect of over 60% in size
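AlphaScreen assay: L3MBTL1 (50 nM final) was preincubated 30 min at room temperature with biotinylated H3(1-15)K9me1 peptide (75 nM final), then 30 min with library compounds; streptavidin donor and nickel chelate acceptor beads (10 ug/mL final) added, 30 min dark.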
BAZ2B inh – blocks human BAZ2B; AlphaScreen BAZ2B-H3K14Ac peptide displacement; Potency, µM (titrated, usually from 114 µM), without a hit: top-dose activity change, negative = inhibition, actives largely listed as inhibitors; 360,000 tested, 4.4% active; AID 504333; note: potency is the fitted concentration of half-maximal effect; % is set by controls: 0 for no effect and ±100 for the full control effect; nearly all actives have a fitted effect of over 60% in size
Target sequence (Q9UIF8 whole entry, looked up): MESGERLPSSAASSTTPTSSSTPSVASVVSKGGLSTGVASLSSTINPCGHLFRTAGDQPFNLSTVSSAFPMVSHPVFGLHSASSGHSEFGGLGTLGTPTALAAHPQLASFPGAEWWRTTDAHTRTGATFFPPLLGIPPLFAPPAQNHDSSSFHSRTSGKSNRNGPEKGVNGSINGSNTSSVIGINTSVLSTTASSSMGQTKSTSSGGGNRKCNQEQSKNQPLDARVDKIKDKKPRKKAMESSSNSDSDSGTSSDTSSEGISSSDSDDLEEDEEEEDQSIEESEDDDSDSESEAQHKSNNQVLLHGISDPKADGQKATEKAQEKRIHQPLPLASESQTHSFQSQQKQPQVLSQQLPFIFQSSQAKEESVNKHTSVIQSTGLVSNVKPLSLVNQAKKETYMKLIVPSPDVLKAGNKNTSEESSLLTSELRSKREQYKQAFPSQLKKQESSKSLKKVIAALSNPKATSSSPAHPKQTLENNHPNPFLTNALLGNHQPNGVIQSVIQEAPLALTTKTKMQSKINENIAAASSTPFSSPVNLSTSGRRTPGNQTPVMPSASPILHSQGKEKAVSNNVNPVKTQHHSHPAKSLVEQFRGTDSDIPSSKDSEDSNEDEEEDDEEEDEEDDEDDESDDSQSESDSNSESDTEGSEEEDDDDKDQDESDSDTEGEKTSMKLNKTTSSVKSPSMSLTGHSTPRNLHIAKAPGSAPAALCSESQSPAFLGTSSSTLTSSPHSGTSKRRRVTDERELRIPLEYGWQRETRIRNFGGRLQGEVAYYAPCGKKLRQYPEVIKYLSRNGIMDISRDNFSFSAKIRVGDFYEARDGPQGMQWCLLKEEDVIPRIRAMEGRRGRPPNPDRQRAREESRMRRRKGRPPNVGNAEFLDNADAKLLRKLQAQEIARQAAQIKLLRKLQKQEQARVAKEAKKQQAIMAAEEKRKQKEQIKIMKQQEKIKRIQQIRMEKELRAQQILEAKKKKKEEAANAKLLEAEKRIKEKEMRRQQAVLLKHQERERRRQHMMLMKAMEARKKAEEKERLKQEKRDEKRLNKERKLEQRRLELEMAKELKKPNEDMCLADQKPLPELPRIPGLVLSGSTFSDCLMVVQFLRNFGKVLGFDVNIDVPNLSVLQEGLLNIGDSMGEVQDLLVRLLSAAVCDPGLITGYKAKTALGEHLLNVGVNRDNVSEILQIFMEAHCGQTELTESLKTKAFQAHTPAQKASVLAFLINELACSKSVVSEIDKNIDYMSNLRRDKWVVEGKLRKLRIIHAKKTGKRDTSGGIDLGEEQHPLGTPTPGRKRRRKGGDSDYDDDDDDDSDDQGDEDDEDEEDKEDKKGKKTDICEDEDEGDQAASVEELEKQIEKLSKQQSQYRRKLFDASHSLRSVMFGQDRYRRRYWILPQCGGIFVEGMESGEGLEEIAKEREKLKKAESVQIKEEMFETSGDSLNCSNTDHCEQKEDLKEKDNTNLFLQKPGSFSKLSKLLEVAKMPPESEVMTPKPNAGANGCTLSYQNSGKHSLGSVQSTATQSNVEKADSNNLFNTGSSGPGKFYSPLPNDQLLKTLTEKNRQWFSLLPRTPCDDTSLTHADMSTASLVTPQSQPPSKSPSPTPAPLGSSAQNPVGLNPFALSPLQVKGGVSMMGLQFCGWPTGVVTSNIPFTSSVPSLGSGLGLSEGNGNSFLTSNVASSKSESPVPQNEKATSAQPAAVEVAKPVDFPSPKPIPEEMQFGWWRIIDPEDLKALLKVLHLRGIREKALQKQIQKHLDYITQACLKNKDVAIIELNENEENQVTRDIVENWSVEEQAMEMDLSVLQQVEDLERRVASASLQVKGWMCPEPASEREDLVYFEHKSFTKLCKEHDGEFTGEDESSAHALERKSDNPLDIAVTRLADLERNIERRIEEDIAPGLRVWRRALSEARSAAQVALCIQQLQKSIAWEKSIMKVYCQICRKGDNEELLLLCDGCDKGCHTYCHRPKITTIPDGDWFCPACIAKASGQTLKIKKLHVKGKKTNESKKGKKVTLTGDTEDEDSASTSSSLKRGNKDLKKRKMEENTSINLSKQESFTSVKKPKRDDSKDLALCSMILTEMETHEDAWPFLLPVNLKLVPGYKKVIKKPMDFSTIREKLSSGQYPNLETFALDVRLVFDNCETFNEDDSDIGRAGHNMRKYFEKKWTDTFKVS
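AlphaScreen luminescence quantifies BAZ2B engagement of H3K14Ac peptide; the protein and biotinylated peptide are both at 50 nM final, buffer PBS pH 7.4 with 0.01% Tween-20, all steps at room temperature.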
JMJD2A Tudor inh – JMJD2A Tudor domain (human) inhibition. AlphaScreen JMJD2A-Tudor / H3K4me3 peptide binding. Potency, µM (series often up to 114 µM), without a hit: at the highest dose activity change, negative = inhibition, hits mostly inhibitors. 390,000 tested, 4.4% active. AID 504339; note: potency is the fitted concentration of half-maximal effect; % is set by controls: 0 for no effect and ±100 for the full control effect; nearly all actives have a fitted effect of over 50% in size
HP1b binding inh – inhibitors of HP1-beta chromodomain binding to methylated histone tails | 390,000 tested, 0.56% active | AID 540317 | P83916 | Potency, µM (series often up to 114 µM), for inactives: top-dose activity change, negative = inhibition, actives largely listed as inhibitors | AlphaScreen HP1-beta / biotin-H3K9me3 peptide binding; note: potency is the fitted concentration of half-maximal effect; nearly all actives have a fitted effect of over 70% in size
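AlphaScreen: HP1-beta (50 nM) preformed 30 min with biotin-H3(1-18)K9me3 peptide (50 nM) in PBS pH 7.4, 0.01% Tween-20. Compound added for 30 min at RT, then streptavidin donor/nickel chelate acceptor beads (10 ug/mL) for 30 min.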
PI5P4K alpha inh – PI5P4K alpha (human) kinase inhibition; P48426; PI5P4Kalpha enzyme, ADP-Glo luminescence, 60 min; active compounds read low; max response, %; 330,000 tested, 1.2% active; AID 652105; active = max response of -50% or lower; inconclusive = between -30% and -50%; inactive = -30% or higher; note: value at the top dose of about 77 µM; % is set by controls: 0 for no effect and ±100 for the full control effect
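qHTS, 1536-well: enzyme/substrate mix, compound by pin tool, 5 microM ATP final; RT 60 min; ADP-Glo reagents 1 (45 min) then 2 (30 min); luminescence.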
KDM4E inh – JMJD2E (human) inhibition; B2RXH2; JMJD2E catalytic domain, FDH-coupled NADH fluorescence (FDH is formaldehyde dehydrogenase); Potency, µM (titrated, usually from 57.1 µM), without a hit: at the highest dose activity change, negative = inhibition, hits mostly inhibitors; 230,000 tested, 1.6% active; active = well fitted inhibition curve with a large enough effect, not every such curve was filed as active; inconclusive = small, poorly fitted or top-dose-only effect, or another doubt; inactive = no such curve, though single readings can be large or run the other way;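 note: potency is the fitted concentration of half-maximal effect; 0% = wells with enzyme and -100% = buffer wells without enzyme; nearly all actives have a fitted effect of over 50% in size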
* hit, by the source's call; ? = inconclusive; / = no result given; ! = repeats disagree; [ ] = another dose, or the depositor's remark. Sampled rows, rich in hits. Any-hit rate of the full collection: about 5.7%. Unless noted, calls come from the whole dose curve; as a rule, active = well fitted inhibition curve with a large enough effect; inconclusive = small, poorly fitted or top-dose-only effect; inactive = no such curve, though single readings can be large or run the other way.

SMILES | L3MBTL1 inh | BAZ2B inh | JMJD2A Tudor inh | HP1b binding inh | PI5P4K alpha inh | KDM4E inh
CCC(CO)Oc1cc(NCc2cccc(OC)c2)c2ncn(C(C)C)c2c1 (stereo unspecified) | -12% | / | ? | 15% | 3 | /
Cc1ccc(NC(=S)N/N=C/c2ccc([N+](=O)[O-])s2)cc1 | ? | 14µM* | 40µM* | ? | 4 | 0%
O=C(N/N=C/C=C/c1ccco1)c1cnccn1 | 7.1µM* | 14% | 50µM* | 7% | -2 | 0%
Cc1ccc(CN(C)C(=O)C2CCC(=O)N(CC3CCCCC3)C2)o1 (stereo unspecified) | / | -6% | -22% | 44% | -1 | /
COc1ccc([C@H]2C[C@@H](n3cc(-c4ccc(F)cc4)nn3)[C@H](O)CN2CC2CCCCC2)cc1 | / | / | / | / | -2 | /
CCOc1ccc(/C=N/Nc2ccccn2)cc1OC | -14% | / | ? | -14% | -12 | -14%
COc1ccccc1-n1cnnc1SCC(=O)c1c[nH]c2ccccc12 | 2% | -15% | -30% | -12% | -56* | -7%
COc1ccc(N2CCN(C(=O)CC34CC5CC(CC(C5)C3)C4)CC2)c([N+](=O)[O-])c1 | ? | 35µM* | 28µM* | ? | 1 | 2%
O=c1[nH][nH]cc1C=Nc1ccc(Cl)cc1 | -4% | -26% | -20% | 31% | 1 | ?
Cc1cc(C)n(CCc2nc(-c3ccco3)cs2)n1 | / | 50µM* | 50µM* | ? | / | -18%
COc1ccc(NCC(=O)N/N=C(\C)c2cc3ccccc3o2)cc1 | ? | 35µM* | ? | -18% | 6 | ?
COCCN(CCOC)C(=O)c1cc2c(=O)n3ccccc3nc2n1C | / | ? | -27% | 11% | / | /
COc1ccc(O)c(/C=N/N2CCCCC2)c1 | / | 50µM* | 50µM* | 4% | 0 | /
Cc1ccc(C)c(-c2cc(C(=O)Nc3cccnc3)c3ccccc3n2)c1 | / | -24% | -23% | 6% | -2 | /
Cc1cc(C)n(-c2nc3ccccc3nc2Nc2ccc(Cl)c(Cl)c2)n1 | / | 20% | 34% | 32% | / | /
Cc1ccc(N2CCN(C(=S)c3ccc(N(C)C)cc3)CC2)cc1 | ? | 13µM* | 32µM* | ? | / | -6%
Cc1cc2c(cc1S(=O)(=O)N1CC(C)CC(C)C1)OCC(=O)N2 (stereo unspecified) | 1% | 13% | -4% | 40% | 6 | /
O=C(N/N=C(\c1ccccc1)c1cccnc1)c1cccc(F)c1 | / | 56µM* | 45µM* | 18% | 0 | /
COc1ccc(F)cc1S(=O)(=O)NCCc1sc2nc(-c3ccc(F)cc3)nn2c1C | / | -14% | -16% | 14% | / | /
Cc1cc(N2C(=O)C(O)=C(C(=O)c3ccc(C)o3)C2c2cccc(Oc3ccccc3)c2)no1 (stereo unspecified) | / | -24% | 35µM* | -32%[57 µM] | ? | /
Cc1cc(C)c2nc(-c3ccccn3)cc(C(=O)Nc3ccc(S(=O)(=O)Nc4cc(C)on4)cc3)c2c1 | -16% | 50µM* | 50µM* | -8% | / | ?
Cc1[nH]n(-c2ccccc2)c(=O)c1N=Nc1cccc(Cl)c1 | -2% | 22µM* | ? | ? | 0 | /
CCOC(=O)C1=C(CN2c3ccccc3CC2C)NC(=O)NC1c1ccccc1 (stereo unspecified) | -22% | 50µM* | ? | ? | 2 | 0%
CCOc1ccc(Cn2c(CNS(=O)(=O)c3ccc(Cl)s3)nc3cccnc32)cc1 | / | -1% | -17% | 28%[57 µM] | / | /
O=C(O)C1Nc2c(C(=O)N3CCOCC3)cccc2C2C=CCC12 (stereo unspecified) | 3.5µM* | 20µM* | 11µM* | 40µM* | -62* | ?
C=CCN1CCc2cc(O)c(O)cc2[C@H](c2ccccc2)C1 | / | / | / | / | / | 25µM*
Cc1ccc(NC(=O)C2CCN(c3cc(C)nc4c(-c5ccc(Cl)cc5)c(C)nn34)CC2)c(C)c1 | / | -36% | 0% | 38% | / | /
COc1ccc(N/C=C2/Sc3ccccc3NC2=O)cc1 | 0% | -20% | -27% | 12% | -55* | -3%
CC(C)CCNC(=O)Cn1c(SCc2cccc(F)c2)nc2ccncc21 | / | / | 7%[57.1 µM] | 17%[57 µM] | / | /
